Assay outcomes from PubChem BioAssay.
Dicer processing – blocks human Dicer maturation of pre-miR-21; Q9UPY3; cat-ELCCA pre-miR-21 Dicer processing, chemiluminescence; active compounds read high; z-score at 25 µM; 47,000 tested, 6% active; in the data active = z-score above about 3, passing the limit was not always enough;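 also: higher signal means more uncleaved substrate so more Dicer inhibition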
A number is an active result; 0 = inactive. The entries come from a sample that favours hits as a whole.

SMILES | Dicer processing
Cc1ccc(Cl)c(NC2=CC(=O)CC(C)(C)C2)c1 | 0
O=S(=O)(Nc1ccc(Br)c2cccnc12)c1ccccc1 | 4.7
CSc1sc(/C(C)=N\O)c2c1/C(=N\O)CC(C)(C)C2 | 5.6
Cc1c(O)ccc2c1OC(C)(C)CC2=O | 0
O=C(CC1SC(=Nc2ccccc2)NC1=O)Nc1ccccc1Cl (configuration not stated) | 0
CS/C(=N\S(=O)(=O)c1ccc(-n2nc(C(F)(F)F)cc2-c2cccs2)cc1)N1CCCC1 | 0
O=C(O)CN1C(=O)Nc2ccc(Br)cc2C1c1ccccc1 (configuration not stated) | 0
CC1(C)CC(=O)C2=C(C1)Nc1ccccc1S2 | 4.06
CS(=O)c1sc(C#N)c2c1C(=O)CCC2 (configuration not stated) | 0
CCOc1c(Nc2ccccc2O)c(=O)c1=O | 4.1
CC(=O)OC[C@H]1O[C@@H](N2CCCCC2)[C@H](OC(C)=O)[C@@H](OC(C)=O)[C@@H]1OC(C)=O | 0
O=C(CSc1nc2ccccc2nc1N1CCOCC1)N1CCN(c2ccc(F)cc2)CC1 | 3.9
O=[N+]([O-])c1cc(Cl)ccc1Sc1ccccn1 | 0
COc1ccc(OC)c(-c2noc(CSc3nc4ccccc4[nH]3)n2)c1 | 0
COc1ccc(Nc2nc(-c3c(C)nc4ccccn34)cs2)cc1 | 3.56
C=C(C)Cn1c(SCCC)nc2sc3c(c2c1=O)CC(C)(C)OC3 | 0
O=C(Nc1cc(C(F)(F)F)cc(C(F)(F)F)c1)C(Sc1ccccn1)c1ccccc1 (configuration not stated) | 0
O=C(Nc1ccc(Cl)cc1)N1CCC(C(c2ccccc2)c2ccccc2)CC1 | 0
O=C(CSc1nc2ccccc2nc1N1CCOCC1)NC1CC1 | 0
O=C(NCc1ccc(F)cc1)c1nc2c(nnn2CC2CCCO2)c(=O)[nH]1 (configuration not stated) | 3.1
O=C(c1cccc(F)c1)N1CCN(C(=O)c2cc3n(n2)C(C(F)(F)F)CC(c2ccco2)N3)CC1 (configuration not stated) | 0
CS/C(N)=N/N=C/c1c(Cl)cccc1Cl | 0
CN(C)c1ccc(C2/C(=C(\O)c3ccc(F)cc3)C(=O)C(=O)N2Cc2cccnc2)cc1 (configuration not stated) | 0
CCOC(=O)c1nn(-c2ccc(C(C)(C)C)cc2)c(=O)c(C#N)c1C | 0
N#Cc1nn(-c2ccccc2)c(=O)[nH]c1=O | 0
SMILES | Dicer processing
Fc1ccccc1NC(=S)N/N=C/c1cccc2ccccc12 | 3.4
Cc1ccc(C2CC(C(F)(F)F)n3ncc(C(=O)N(C)C4CCCCC4)c3N2)cc1 (configuration not stated) | 0
CCOC(CN(C(=O)c1ccc(C(F)(F)F)cc1)c1ccc(F)cc1)OCC | 0
COc1ccc(C(=O)CSc2nc(C)c(Oc3ccc(Cl)cc3)c(=O)[nH]2)cc1 | 0
CCOc1ccccc1C1C(C#N)=C2N=C(N)c3ccccc3N2C2=C1C(=O)CC(C)(C)C2 (configuration not stated) | 0
CC(C)N(Cc1ccc(N(C)C)cc1)S(=O)(=O)c1cc(Cl)c(Cl)cc1Cl | 0
CCOC(=O)C1=C(C)NC2=C(C(=O)CC(c3ccccc3)C2)C1c1ccc2c(c1)OCO2 (configuration not stated) | 0
COc1ccc(N2C(=O)CC(c3ccccc3)C2=O)cc1 (configuration not stated) | 4.3
CC(C)N(Cc1ccccc1)S(=O)(=O)c1ccc(CNC(=O)c2ccccc2)s1 | 0
CC(c1ccccc1)n1c(C2CC(=O)N(c3ccccc3)C2)nc2ccccc21 (configuration not stated) | 4.7
Cc1cccc(Nc2n[nH]c(=S)s2)c1 | 0
COCCCN1C(=O)C(=O)/C(=C(\O)c2ccc(C)c(F)c2)C12C(=O)N(C)c1ccccc12 (configuration not stated) | 0
CN1c2ccsc2C(=O)/C(=N\Nc2ccc(Cl)cc2)S1(=O)=O | 0
C=CCNc1nnc(-c2ccccc2)s1 | 0
Clc1ccc(Nc2nc(-c3cc(-c4ccccc4)no3)cs2)cc1 | 0
COc1ccccc1-n1c(SCC(N)=O)nc2c(c1=O)C1(CCCCC1)Cc1ccccc1-2 | 3.2
CCOC(=O)c1ccc(NC(=S)NN)cc1 | 3.5
CC1=CCC2C(=O)N(c3ccccc3O)C(=O)C2C1 (configuration not stated) | 0
O=C1C(Oc2ccccc2)C(c2ccc3c(c2)OCO3)N1Cc1ccc2c(c1)OCO2 (configuration not stated) | 0
COc1ccc(Cl)cc1NS(=O)(=O)c1ccc(F)cc1 | 0
Cn1nc(NC(=O)COCC(=O)O)c2ccccc21 | 0
CCOC(=O)c1sc2c(c1OC(=O)c1ccco1)c(=O)n(-c1ccccc1)c(=S)n2-c1ccccc1 | 0
NC(=O)c1c(NC(=O)COc2ccc(Cl)cc2)sc2c1CCC2 | 0
N#C/C(=C\c1c(Cl)cccc1Cl)C(N)=O | 0
CC(=O)Oc1ccc2oc(C)c(C(=O)OC(C)C)c2c1 | 0
SMILES | Dicer processing
CC(=O)OC[C@@H](OC(C)=O)[C@@H](OC(C)=O)[C@H](OC(C)=O)C(=O)O | 0
O=C(O)C1C2C=CC(C2)C1C(=O)NCc1ccccn1 (configuration not stated) | 0
COc1ccccc1NC(=O)Nc1nc(-c2ccc(F)c(F)c2)cs1 | 0
O=C(O)/C=C/C(=O)Nc1ccc(N2CCCCCC2)c(NC(=O)/C=C/C(=O)O)c1 | 0
N#CC1=C(OS(=O)(=O)c2ccc(Cl)cc2)c2ccc(Cl)cc2N(S(=O)(=O)c2ccc(Cl)cc2)CC1 | 0
NC(CCc1ccc(F)cc1)c1ccc2c(c1)OCCO2 (configuration not stated) | 0
CCCOC(=O)C1=C(C)NC2=C(C(=O)CCC2)C1c1ccc(SC)cc1 (configuration not stated) | 0
NC(=O)Cn1cc(C(=O)c2ccco2)c2ccccc21 | 0
COc1ccccc1Nc1nc(-c2c(C)nc3ccccn23)cs1 | 0
CC(=O)Oc1ccccc1C(=O)OCC(=O)c1ccc(OCc2ccccc2)cc1 | 0
CCc1nnc2sc(-c3cc(C)nc4ccccc34)nn12 | 0
CC(O)CN1C(=O)c2cccc3cccc(c23)C1=O (configuration not stated) | 3.2
CCOC(=O)c1ccc2[nH]cc(C(=O)OCC)c(=O)c2c1 | 0
Nc1nc(Cc2cc3ccccc3[nH]2)nc(NC2CCCCC2)n1 | 4
CCCc1cnc(N2CCN(S(=O)(=O)c3ccc(CNC(=O)c4ccccc4)s3)CC2)nc1 | 0
COc1ccccc1NC(=O)Nc1nnc(COc2ccccc2F)s1 | 4.8
O=C(Nc1ccc2ccccc2n1)c1ccc(Cl)cc1 | 0
O=[N+]([O-])c1cc(C(F)(F)F)ccc1Oc1ccc(Cl)cc1Cl | 0
CN1C(=O)C2(/C(=C(/O)c3ccc(F)cc3)C(=O)C(=O)N2CCN2CCOCC2)c2ccccc21 (configuration not stated) | 0
CCOC(=O)c1c(C)nn(-c2ccc(NC(=O)Nc3cccc(Cl)c3C)cc2)c1C | 0
NC(=S)N/N=C/c1ccc(-c2ccc(C(F)(F)F)cc2[N+](=O)[O-])o1 | 0
Cc1ccc2c(c1)C(=O)OC(C(=O)Nc1nc3c(s1)CCCC3)C2 (configuration not stated) | 0
Cc1[nH]c2ccccc2c1C1(O)C(=O)N(Cc2ccc3c(c2)OCO3)c2ccccc21 (configuration not stated) | 3.9
COC(=O)c1c(C)oc2ccc(OC(C)C(=O)O)cc12 (configuration not stated) | 0
O=[N+]([O-])c1ccc(N2CC=CCC2)nc1 | 0
SMILES | Dicer processing
Cc1ccc(-c2nnc3c4cnn(-c5cccc(C)c5)c4ncn23)cc1 | 0
Cc1ccc(C(=O)CC2(O)C(=O)Nc3ccc(Br)cc32)cc1 (configuration not stated) | 0
COc1ccccc1N1C(=O)C2C3C=CC(CC3)C2C1=O (configuration not stated) | 0
CCN1C(=O)C2(/C(=C(/O)c3ccc(OC)cc3)C(=O)C(=O)N2CCN(C)C)c2ccccc21 (configuration not stated) | 4.3
O=C(NCC1CCCO1)c1cc2n(n1)C(C(F)(F)F)CC(c1ccc(Br)cc1)N2 (configuration not stated) | 3.7
CN1C(=O)CN(C2CCCCC2)C(=O)c2ccccc21 | 0
COc1ccc2c(c1)C(C)=CC(C)(C)N2C(=O)Nc1ccc(Cl)cc1 | 0
COc1ccc(N2C(=O)CC(N3CCN(C)CC3)C2=O)cc1 (configuration not stated) | 0
CCCOc1ccc(C2C(C(=O)OC)=C(C)NC3=C2C(=O)CCC3)cc1OC (configuration not stated) | 0
CCCCOc1cc(C(F)(F)F)nc2ccc(C)cc12 | 0
C=CCSc1nc(N)c(C(c2ccc(Cl)cc2Cl)c2c(N)nc(SCC=C)[nH]c2=O)c(=O)[nH]1 | 0
COc1cc(OC)c(/C=C2\N=C(c3ccccc3)OC2=O)c(OC)c1 | 0
O=C1CCCC2=C1C(c1ccccc1Cl)c1c([nH]n(-c3ccccc3)c1=O)N2 (configuration not stated) | 0
